Inconclusive results are not listed. A call without a number means that no potency is given here. Values without a mark were called inactive. The source made the active and inactive calls. Unless noted, calls follow the shape of the dose curve; as a rule, active = well fitted curve in the direction sought with a large enough effect in the repeat runs; inconclusive = weak or mixed curves; inactive = no such curve, though single readings can be large; an effect the other way counts as inactive or inconclusive.
What was measured:
[1] = qHTS assay to identify aromatase inhibitors - cell viability counter screen (AID 743084);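 also: cells stimulated with testosterone during compound exposure; nearly all actives have a fitted effect of over 55% in size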; also: potency is read from the fitted curve at half-maximal effect
[2] = qHTS assay to identify small molecule that activate the aryl hydrocarbon receptor (AhR) signaling pathway - cell viability counter screen (AID 743086); also: nearly all actives have a fitted effect of over 45% in size; also: potency is read from the fitted curve at half-maximal effect
Outline: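 Cytotoxicity counter screen: CellTiter-Fluor signal (30 min, 37 C) in 4000 HepG2 cells/well carrying the DRE-luciferase reporter, following 24 h compound exposure at 37 C.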

[3] = biological target: Peroxisome proliferator-activated receptor gamma (Homo sapiens) (UniProt P37231); experiment: qHTS assay to identify small molecule agonists of the peroxisome proliferator-activated receptor gamma (PPARg) signaling pathway (AID 743094; active = well fitted activation curve with a large enough effect in the signal ratio in the repeat runs, not every such curve was filed as active; the % refers to the signal ratio)
Sequence of Peroxisome proliferator-activated receptor gamma (Homo sapiens) (P37231 whole entry, looked up): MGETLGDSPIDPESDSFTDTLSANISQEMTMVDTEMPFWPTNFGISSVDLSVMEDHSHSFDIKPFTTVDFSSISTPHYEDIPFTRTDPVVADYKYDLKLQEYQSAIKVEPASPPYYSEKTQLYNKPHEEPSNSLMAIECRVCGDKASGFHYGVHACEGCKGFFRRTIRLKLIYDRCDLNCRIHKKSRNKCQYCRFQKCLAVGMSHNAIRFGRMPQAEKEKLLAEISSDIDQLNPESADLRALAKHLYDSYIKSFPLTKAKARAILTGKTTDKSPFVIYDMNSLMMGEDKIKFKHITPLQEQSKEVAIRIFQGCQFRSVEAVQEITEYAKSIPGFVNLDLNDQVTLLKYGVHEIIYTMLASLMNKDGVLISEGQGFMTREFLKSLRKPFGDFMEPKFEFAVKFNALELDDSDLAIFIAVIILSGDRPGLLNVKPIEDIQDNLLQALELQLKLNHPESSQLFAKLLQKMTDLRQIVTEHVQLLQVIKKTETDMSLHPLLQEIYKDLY
Outline: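 Compounds dissolved in DMSO were added to PPARg UAS-bla HEK293H cells for 17 h at 37C, and reporter expression was quantified by fluorescence intensity after 1 h with LiveBLAzer B/G FRET substrate.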

[4] = qHTS assay to identify small molecule phospholipidosis (PLD) inducers (AID 1259344; active = well fitted curve in the direction sought with a large enough effect; an effect the other way counts as inactive or inconclusive)
Outline: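 Fluorescent phospholipid staining (LipidTOX Red) measured by automated microscopy in fixed HepG2 cells after 24 h treatment; nuclei counterstained with Hoechst 33342; amiodarone as reference inducer.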

[5] = biological target: Nuclear receptor subfamily 1 group I member 2 (Rattus norvegicus) (UniProt Q9R1A7); experiment: Rat pregnane X receptor (rPXR) activation by small molecules, qHTS assay (AID 1346983); details: rPXR luciferase reporter cells, One-Glo luminescence, 24 h; max activation: stronger effect = higher value; also: nearly all actives have a fitted effect of over 20% in size
Sequence of Nuclear receptor subfamily 1 group I member 2 (Rattus norvegicus) (Q9R1A7 whole entry, looked up): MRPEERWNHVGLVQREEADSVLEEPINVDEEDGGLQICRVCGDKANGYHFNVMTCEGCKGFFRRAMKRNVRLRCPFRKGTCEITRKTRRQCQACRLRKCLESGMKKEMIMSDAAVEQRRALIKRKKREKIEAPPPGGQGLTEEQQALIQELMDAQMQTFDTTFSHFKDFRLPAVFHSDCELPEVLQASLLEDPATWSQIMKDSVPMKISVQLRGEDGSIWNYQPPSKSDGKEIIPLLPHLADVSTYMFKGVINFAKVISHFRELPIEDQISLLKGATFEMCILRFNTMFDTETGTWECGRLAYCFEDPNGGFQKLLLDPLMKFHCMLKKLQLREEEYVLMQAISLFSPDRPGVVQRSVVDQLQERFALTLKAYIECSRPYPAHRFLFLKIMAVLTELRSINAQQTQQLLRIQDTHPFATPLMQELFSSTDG
Outline: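 Luminescent readout (One-Glo luciferase, 30 min room temperature) followed 24 hr compound treatment at 37 C of rPXR cells plated 2,000 per well and preincubated 5hr; qHTS format with compounds delivered in DMSO.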

[6] = biological target: Nuclear receptor subfamily 1 group I member 2 (Homo sapiens) (UniProt O75469); experiment: CYP3A4 induction through human pregnane X receptor (PXR) by small molecules, qHTS assay (AID 1346984); also: nearly all actives have a fitted effect of over 40% in size
Outline: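 Readings come from a luciferase reporter: DPX-2 cells, which are HepG2 cotransfected with PXR and a CYP3A4-promoter construct, were exposed to test compounds for 24 h at 37C before One-Glo detection.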

[7] = biological target: Nuclear receptor subfamily 1 group I member 2 (Homo sapiens) (UniProt O75469); experiment: Human pregnane X receptor (PXR) activation by small molecules, qHTS assay (AID 1346985); also: nearly all actives have a fitted effect of over 40% in size
Outline: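 DPX-2 cells (HepG2 co-transfected with a PXR response element and a CYP3A4-promoter luciferase construct) were seeded at 2,000 per well, rested 5 hr at 37C, then exposed to DMSO-dissolved compounds for 24 hr. Activation was read as luciferase luminescence.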

[8] = biological target: Aryl hydrocarbon receptor (Homo sapiens) (UniProt P35869); experiment: qHTS assay to identify small molecule that activate the aryl hydrocarbon receptor (AhR) signaling pathway (AID 743085);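 also: HG2L7.5c1 human HepG2 liver cells with stably integrated DRE-driven firefly reporter; series mostly up to about 70 µM; nearly all actives have a fitted effect of over 15% in size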
Sequence of Aryl hydrocarbon receptor (Homo sapiens) (P35869 whole entry, looked up): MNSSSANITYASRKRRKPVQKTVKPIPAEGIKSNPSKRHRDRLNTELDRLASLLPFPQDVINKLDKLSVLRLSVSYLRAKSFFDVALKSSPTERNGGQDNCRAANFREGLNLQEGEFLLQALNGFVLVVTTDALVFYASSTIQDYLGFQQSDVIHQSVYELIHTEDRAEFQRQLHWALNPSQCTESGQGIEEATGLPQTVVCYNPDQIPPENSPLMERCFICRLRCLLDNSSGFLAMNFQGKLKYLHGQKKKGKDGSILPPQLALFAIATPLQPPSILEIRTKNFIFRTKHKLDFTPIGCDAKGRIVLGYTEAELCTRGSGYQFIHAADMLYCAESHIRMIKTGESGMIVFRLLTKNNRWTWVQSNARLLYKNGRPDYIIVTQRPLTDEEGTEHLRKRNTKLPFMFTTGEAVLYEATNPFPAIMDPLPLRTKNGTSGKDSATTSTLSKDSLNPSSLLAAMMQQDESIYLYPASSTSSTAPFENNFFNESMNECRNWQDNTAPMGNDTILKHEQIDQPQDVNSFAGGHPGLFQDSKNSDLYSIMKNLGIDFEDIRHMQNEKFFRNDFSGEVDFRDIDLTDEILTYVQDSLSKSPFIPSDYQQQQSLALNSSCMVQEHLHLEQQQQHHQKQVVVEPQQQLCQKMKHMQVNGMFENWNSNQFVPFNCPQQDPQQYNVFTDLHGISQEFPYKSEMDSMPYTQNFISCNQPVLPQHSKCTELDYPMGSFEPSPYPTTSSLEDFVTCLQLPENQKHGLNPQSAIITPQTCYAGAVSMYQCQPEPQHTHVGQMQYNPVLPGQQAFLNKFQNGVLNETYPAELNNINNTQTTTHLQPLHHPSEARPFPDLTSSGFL
Outline: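 24 h compound exposure, 37C, HepG2-derived HG2L7.5c1 cells with DRE-responsive luciferase. Readouts: fluorescence viability, then luminescence at room temperature after 30 min.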

| SMILES | Potency [1] | Potency [2] | Potency [3] | Potency [4] | max activation [5] | Potency [6] | Potency [7] | Potency [8] |
| --- | --- | --- | --- | --- | --- | --- | --- | --- |
| O=S(=O)(O)c1cc(O)c2c(N=Nc3ccc(Nc4ccccc4)c4c(S(=O)(=O)O)cccc34)cc(S(=O)(=O)O)cc2c1 | 16.8 µM (active) | 11.9 µM (active) | inactive | inactive | -12% | inactive | inactive |  |
| Cn1c(=O)c2c(ncn2CCOC(=O)C(C)(C)Oc2ccc(Cl)cc2)n(C)c1=O | inactive | inactive |  | inactive | -1.7% | inactive | inactive |  |
| OC[C@H]1O[C@@H](O[C@H]2[C@H](O)[C@@H](O)[C@H](O)O[C@@H]2CO)[C@H](O)[C@@H](O)[C@@H]1O | inactive | inactive | inactive | inactive | -4.71% | inactive | inactive |  |
| Cc1ncc(C[n+]2csc(CCOP(=O)(O)OP(=O)(O)O)c2C)c(N)n1 | inactive | inactive | inactive | inactive | -0.276% | inactive | inactive |  |
| O=C(O)c1nc(=O)[nH]c(=O)[nH]1 | inactive | inactive |  | inactive | -2.15% | inactive | inactive |  |
| C[N+]1(C)[C@@H]2CC(OC(=O)C(O)(c3cccs3)c3cccs3)C[C@H]1[C@@H]1O[C@@H]12 (stereo partly specified) | inactive |  | inactive | inactive | -1.38% | inactive | inactive | inactive |
| O=[N+]([O-])O[C@@H]1CO[C@H]2[C@@H]1OC[C@@H]2O | inactive | inactive | inactive | inactive | -3.54% | inactive | inactive |  |
| O=C1c2ccccc2C(=O)C1c1ccc(Cl)cc1 | inactive | inactive | inactive | inactive | -2.83% | inactive | inactive |  |
| CN=C1C=CC(=C(c2ccc(N(C)C)cc2)c2ccc(N(C)C)cc2)C=C1 | 6.68 µM (active) | 6.68 µM (active) |  | inactive | -26% | inactive | inactive |  |
| Cc1cccc(C)c1NC(=O)NC1=CCCN1C | inactive | inactive | inactive | inactive | -2.14% | inactive | inactive |  |
| CO/N=C(\C(=O)N[C@@H]1C(=O)N2C(C(=O)O)=C(CSc3nnnn3C)CS[C@H]12)c1csc(N)n1 | inactive | inactive | inactive | inactive | -3.46% | inactive | inactive |  |
| C[Se]CCC(N)C(=O)O (stereo unspecified) | inactive | inactive |  | inactive | -0.898% | inactive | inactive |  |
| C=CC1=C(C)C2=CC3=NC(=C(CC(=O)[O-])C4=NC(=C(C)C4=C([O-])[O-])C=c4[n-]c(c(C)c4CC)=CC1=N2)C(CCC(=O)[O-])C3C.[Cu+2].[Na+].[Na+].[Na+] (stereo unspecified) | 23.7 µM (active) | 23.7 µM (active) |  | inactive | -0.69% | inactive | inactive |  |
| CC[C@@]1(O)C[C@H](O[C@H]2C[C@H](N(C)C)[C@H](O[C@H]3C[C@H](O)[C@H](O[C@H]4CCC(=O)[C@H](C)O4)[C@H](C)O3)[C@H](C)O2)c2c(cc3c(c2O)C(=O)c2c(O)cccc2C3=O)[C@H]1C(=O)OC | 26.6 µM (active) | 0.668 µM (active) |  | inactive | -18.5% | inactive | inactive |  |
| CC(C)(C)NCC(O)CSc1nc(-c2ccc(C(N)=O)s2)cs1 (stereo unspecified) | inactive | inactive | inactive | inactive | -4.09% | inactive | inactive |  |
| CO/N=C(\C(=O)N[C@@H]1C(=O)N2C(C(=O)O)=C(CSC(=O)c3ccco3)CS[C@H]12)c1csc(N)n1 | inactive |  | inactive | inactive | -5.54% | inactive | inactive | inactive |
| CC(=O)N[C@@H]1C(O[C@H]2O[C@H](C(=O)O)C(O)[C@H](O)[C@H]2O)[C@H](O)[C@@H](CO)O[C@H]1O[C@@H]1C(C(=O)O)O[C@@H](O[C@H]2[C@H](O)[C@@H](CO)OC(O)[C@@H]2NC(C)=O)[C@H](O)[C@H]1O (stereo partly specified) | inactive | inactive | inactive | inactive | -1.09% | inactive | inactive |  |
| Clc1cc(Cl)c(OCC#CI)cc1Cl | 21.1 µM (active) | 26.6 µM (active) |  | inactive | -1.32% | inactive | inactive |  |
| CO[C@H]1C[C@H](O[C@@H]2/C(C)=C/C[C@@H]3C[C@@H](C[C@]4(CC[C@H](C)[C@@H](C5CCCCC5)O4)O3)OC(=O)[C@@H]3C=C(C)/C(=N/O)[C@H]4OC/C(=C\C=C\[C@@H]2C)[C@]43O)O[C@@H](C)[C@@H]1O | inactive | inactive |  | inactive | -0.144% | inactive | inactive |  |
| CCCC1C(=O)N2C(N(C)C)=Nc3ccc(C)cc3N2C1=O (stereo unspecified) | inactive | inactive |  | inactive | 5.29% | inactive | inactive |  |
